Drawing on PubChem BioAssay AID720650 (Broad Institute, 2013), this text covers AC50 for 39 compounds.

Molecules are shown by their SMILES. Unmarked numbers belong to inactive results. Active and inactive are the calls of the source. How the calls were made is not given here.

This assay in a line: Biochemical counterscreen for C difficile toxins, absence of UDPG, inhibitor dose response (AID 720650). Particulars: series mostly up to 19.5 µM.
For `C[C@@H]1CN([C@@H](C)CO)S(=O)(=O)c2ccc(-c3ccncc3)cc2O[C@@H]1CN(C)Cc1ccc(Oc2ccccc2)cc1`, the AC50 entry was “inactive”.

Turning to `CN(C(=O)COC(=O)CNC(=O)c1ccccc1Cl)c1ccccc1`, the AC50 entry was “inactive”. In the case of `O=C(NC(=S)NCc1ccccc1)c1cccnc1` it was “inactive”; in that of `Cn1c(=O)c2c([nH]c(=S)n2Cc2ccc(Cl)cc2)n(C)c1=O`, “inactive”; in that of `CNC(=O)C[C@H]1CC[C@@H]2[C@H](COc3ccc(NC(=O)c4ccc(OC)cc4)cc3C(=O)N2C)O1`, more than 39 µM. Then `CCN1CC(CNCc2cn(-c3ccc(OC)cc3)nc2-c2ccccc2Cl)CC1=O` (centres undefined), with “inactive”; and `CC(=O)C[C@H]1c2ccccc2S(=O)(=O)N1C1CCCCC1`, with “inactive”. In the case of `COc1cc(C(=O)Nc2scc(-c3ccccc3)c2C(=O)O)cc(OC)c1OC` it was 13.9 µM (active); in that of `CN1CC(=O)N/C1=N\C(=O)Nc1ccc(O)cc1`, “inactive”.

Consider `COc1ccc(/C=N/n2c(-c3cc(C)[nH]n3)n[nH]c2=S)cc1OC`, for which the AC50 is more than 39 µM.

Turning to `COc1cc(C=C2CN(C)C(=O)C2=O)ccc1O`, the AC50 entry is “inactive”. On to `CC(C(=O)OCC(=O)c1c(N)n(C)c(=O)n(C)c1=O)N1C(=O)c2ccccc2C1=O` (centres undefined), for which the AC50 entry was “inactive”.

In the case of `Cn1c(=O)c2[nH]c(=S)n(Cc3ccccc3)c2n(C)c1=O`, the AC50 was 14.4 µM (active).

Turning to `O=C(CN1C(=O)NC2(CCCc3ccccc32)C1=O)NCc1cccs1` (centres undefined), the AC50 entry was “inactive”.

In the case of `CC(C)C12NC(=O)NC(=O)N1CCS2` (centres undefined), the AC50 result is “inactive”.

For `O=C(CSc1nc2cc(Cl)ccc2s1)c1ccco1`, the AC50 was more than 39 µM.

Turning to `Cc1ccc(NC(=O)C2OCCc3ccccc32)cc1C` (centres undefined), the AC50 result was “inactive”. In the case of `c1ccc(-c2nnc(OCC3CCCO3)c3ccccc23)cc1` (centres undefined) it was “inactive”; in that of `Cc1cc(C)c(C)c(S(=O)(=O)N2CCCCC2C(=O)O)c1C` (centres undefined), more than 39 µM. In the case of `Cc1cnc([N+](=O)[O-])n1CCOC(=O)NC(=O)c1ccc(F)cc1` it was “inactive”. In the case of `CC(=O)Nc1ccc(NC(=O)Cc2ccc(S(=O)(=O)N3CCCCC3)cc2)cc1` it was “inactive”. As to `Cc1ccc(N/N=C/c2c(O)n(-c3ccccc3)c(=O)[nH]c2=O)cc1`, the AC50 was 0.875 µM (active). Then `Nc1nnn(CC(=O)N/N=C/c2ccc(O)cc2)n1`, with 16.5 µM (active); and `CCOc1ccc2ccccc2c1/C=N/NC(=O)c1ccncc1`, with “inactive”. In the case of `O=C1NC(=O)/C(=C/c2ccc(O)cc2)S1`, the AC50 is 8.69 µM (active). Then `Clc1cccc(-c2ccc3ncnc(NCc4cccs4)c3c2)c1`, with “inactive”; and `CCOc1ccccc1/C=C/c1onc(C)c1S(=O)(=O)N1CCC(C(=O)NC)CC1`, with “inactive”.

Consider `Cc1ccc(C(=O)Nc2ncc([N+](=O)[O-])s2)cc1`, for which the AC50 is more than 39 µM. Then `O=C(Nc1ccc(N2CCOCC2)c(Cl)c1)c1ccc(F)cc1`, with “inactive”. Consider `Cc1cc(C)nc(NC(N)=NCCc2ccccc2)n1`, for which the AC50 was more than 39 µM. Then `NC(=O)c1ccc2c(=O)c(O)c(-c3cc(Cl)c(N)c(Cl)c3)[nH]c2c1`, with “inactive”; and `Cc1ccc(S(=O)(=O)Oc2cccc(/C=N/Nc3ccc(C(=O)O)cc3)c2)cc1`, with more than 39 µM. On to `Cc1ccc(NC(=O)OC(C)N2CCCCC2)cc1NC(=O)OC(C)N1CCCCC1` (centres undefined), for which the AC50 result was “inactive”. In the case of `COc1cc2[nH]c(=S)n(Cc3cccs3)c(=O)c2cc1OC` it was “inactive”; in that of `COc1cc(N=Nc2c(C)n(C)n(-c3ccccc3)c2=O)ccc1N`, “inactive”. In the case of `COc1ccccc1C=C1SC(=S)NC1=O` it was “inactive”. For the compound `Cc1ccc(NCCN(C)C)c2c(=O)c3cc(O)ccc3sc12`, the AC50 was 5.2 µM (active). As to `COc1cc(/C(C)=N/NC(=O)CSc2nnc(C)s2)ccc1O`, the AC50 result was “inactive”. In the case of `CCCNC(=O)C1CCN(S(=O)(=O)c2c(C)noc2/C=C\c2ccc(OC)cc2)CC1` it was “inactive”.
